This passage reports inhibition results from PubChem BioAssay AID1962 (The Scripps Research Institute Molecular Screening Center, 2009).

For orientation: inhibition means the change of the read-out against control, counted positive when it falls.

Structures are written as SMILES. Screen size: about 300,000 compounds; about 2,500 (0.83%) were called active. Only a selection was taken, and actives are over-represented in it overall. Values without a mark were called inactive.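 The calls were made as follows: active = inhibition above the mean of all tested compounds plus 3 SD, set per screening campaign (cut at about 24% in these data); inactive = the rest.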

The subject of the assay is tRNA 2'-phosphotransferase TPT1 (Candida albicans SC5314). In words: Candida albicans TPT1 enzyme inhibitors, primary screen, biochemical, fluorescence polarization (AID 1962).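 Also: plate controls were DMSO alone for no effect and ferristatin control at 100 nM for full effect.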 The settings on record: recombinant caTPT1, FP RNA substrate dephosphorylation; at 5 µM; hits give high values. (In general: Polarisation of emitted light reports the rotation of a fluorescent probe.)
For the compound `COCCCn1c(SCc2cccc(OC)c2)nc2cc(OC)c(OC)cc2c1=N`, the inhibition was -1.89%.

`O=C(Nc1ccc2c(c1)CCC2)c1ccc(Br)s1`: the inhibition was -6.11%.

Take `CCN1/C(=C\c2ccc3ccccc3[n+]2CC)Sc2cc(C)ccc21`: the inhibition is 68.7% (active).

For the compound `CCOc1nnc(C)c2c(C)n(-c3cccc(Cl)c3)nc12`, the inhibition is 24.6% (active).

For the compound `CSC1=N/C(=C\C=C\c2cccs2)C(=O)S1`, the inhibition was 35.6% (active).

Turning to `Cc1nc2ccccc2nc1N/N=C/c1ccc(O)cc1O`, the inhibition is 1.81%.

For `CN=c1scc(-c2cc(OC)ccc2OC)n1/N=C/c1c(C)[nH]c2ccccc12`, the inhibition is 62.6% (active).

Turning to `N#C/C(=C/c1ccc(N2CCOCC2)o1)C(=O)N1CCOCC1`, the inhibition was 158% (active).

For the compound `Cc1cccc(NS(=O)(=O)c2cc(Cl)ccc2Cl)n1`, the inhibition is -0.05%.

In the case of `COc1cc(N=Cc2c(O)[nH]c3ccccc23)cc(OC)c1OC`, the inhibition is -0.99%.

Turning to `O=C(c1cc(-c2ccc(Cl)cc2)on1)N1CCN(c2ccccc2)CC1`, the inhibition is -0.95%.

Turning to `O=C(N/N=C/c1ccccn1)c1cccnc1`, the inhibition is -1.95%.

As to `CCOc1ccc2nc(N(CCCN(C)C)C(=O)c3ccc(C(=O)c4ccccc4)cc3)sc2c1`, the inhibition was -1.89%.

Consider `Cc1ccc(N=C2NC(=O)/C(=C/C=C/c3ccco3)S2)cc1C`, for which the inhibition was 25.4% (active).

For `O=C(Nc1ccc(S(=O)(=O)Nc2nccs2)cc1)c1cc(-c2ccncc2)nc2ccccc12`, the inhibition was 42.7% (active).

For `CC1CCC(CN2CCN=C2N(C)C)CC1` (centres undefined), the inhibition is -1.25%.

`Fc1ccc(/C=N/Nc2nc(-c3cccnc3)nc3ccccc23)cc1`: the inhibition was 0.23%.

For the compound `COc1cc(/C=N\Nc2ccc([N+](=O)[O-])cn2)ccc1OCC(=O)O`, the inhibition is 1.83%.

As to `NC(=O)NCCCC(=O)O`, the inhibition was -0.59%.

For `O=C(NCCS(=O)(=O)N1CCN(c2ccc(F)cc2)CC1)c1ccc2c(c1)OCO2`, the inhibition is -1.22%.

For `COc1ccc(N2CCN(C(=O)/C(C#N)=C/c3ccccc3)CC2)cc1`, the inhibition was 19.5%.

For `O=C(Nn1c(-c2ccccc2)nc2ccccc2c1=O)c1ccc([N+](=O)[O-])cc1`, the inhibition was -2.22%.

Regarding `CCn1cc(C(=O)NC2CCCCCC2)c(=O)c2cc(S(=O)(=O)N3CCCCC3)ccc21`, the inhibition was -2.73%.

`OCC[C@H]1C[C@@H](O)[C@H](O)[C@]2(OCCCc3ccccc32)O1`: the inhibition was -4.69%.

Regarding `COc1ccc(/C=C(/NC(=O)c2ccc(C)cc2)c2nc3ccccc3[nH]2)cc1OC`, the inhibition is -0.67%.

Regarding `Cc1ccc2[nH]c(=O)c(CC=C(Cl)Cl)c(C)c2c1`, the inhibition was 1.23%.

Take `O=C(Nc1ccc([N+](=O)[O-])cc1)OCCc1ccccn1`: the inhibition was 0.72%.

As to `O=C(CNC(=O)c1ccc(F)cc1)c1ccccc1`, the inhibition is 5.07%.

As for `Cn1cccc1/C=C1\SC(=O)N(CC(=O)Nc2ccc(F)cc2)C1=O`, the inhibition is 1.77%.

On to `CN(C)C(=O)N=NC(=O)N(C)C`, for which the inhibition was -3.37%.

Regarding `Cc1ccc(S(=O)(=O)N2[C@@H](c3ccccc3F)C(C(=O)O)=CC[C@H]2c2ccc(Cl)cc2)cc1`, the inhibition was -4.36%.

With `CCN(CC)C(=O)CSC(Nc1cccc(F)c1)=C(C#N)C#N`, the inhibition was 62.4% (active).

Regarding `CN1CCCN(C(=O)C2CCCCC2)CC1`, the inhibition is 1.49%.

With `CC1CCN(C(=O)c2ccc(CSc3ccc(Cl)cc3)cc2)CC1`, the inhibition is -4.05%.

Regarding `Cc1ccc(C(=O)C(=S)N2CCOCC2)cc1`, the inhibition is 0.27%.

`COc1ccc(C2=NN(C(C)=O)C(c3ccccc3)C2)cc1` (centres undefined): the inhibition was -4.9%.

With `CC(=O)c1cnc(SCC(=O)O)nc1C`, the inhibition was -5.63%.

Turning to `CN1CCN(Cc2nc3cc(NC(=O)COc4ccc([N+](=O)[O-])cc4)ccc3n2C)CC1`, the inhibition was -2.77%.

Consider `O=C(O)CCCN1C(=O)C2C3c4ccccc4C(c4ccccc43)[C@@H]2C1=O` (some centres undefined), for which the inhibition is 2.01%.

In the case of `COc1ccc(/C=C(\C#N)c2c[nH]c3ccccc23)cc1`, the inhibition was 0.42%.

With `Cc1ccc(-n2c(O)c(C=Nc3ccc(S(=O)(=O)Nc4ncccn4)cc3)c3ccccc3c2=O)cc1C`, the inhibition was 1.02%.

Regarding `CCOc1cc(-c2noc(CCCC(=O)NC3CCCCC3)n2)ccc1OC`, the inhibition was 3.27%.

For `CCCOc1ccc(Cc2c(O)nc(SC)[nH]c2=O)cc1C`, the inhibition is 1.03%.

Consider `CC[n+]1cc(C)ccc1/C=C/c1ccc(N(C)C)cc1`, for which the inhibition is 29.6% (active).

Turning to `Oc1ccc(N=Cc2c(O)ccc3ccccc23)cc1`, the inhibition was 78.9% (active).

For the compound `CC1=C(C(=O)OC2CCCCC2)C(c2ccccc2F)NC(=O)N1` (centres undefined), the inhibition is 1.28%.

Consider `CCOC(=O)[C@H]1[C@H]2COc3ccc(Cl)cc3[C@@H]2N2C(=O)c3cc(C)ccc3NC(=O)[C@@]12C`, for which the inhibition was 2.94%.

For `COc1ccc2c(c1)[C@H]1[C@H](CO2)[C@H](c2ccccc2)[C@]2(C)C(=O)Nc3cc(F)c(F)cc3C(=O)N12`, the inhibition was -1.54%.

Turning to `COc1ccc(CCNC(=S)N2CCN(S(=O)(=O)c3ccc(F)cc3)CC2)cc1`, the inhibition is -2.45%.

`CC1=CC2=NC(=O)/C(=C/c3coc4ccccc4c3=O)C(=N)N2O1`: the inhibition was 34.6% (active).

For `Cc1cc(/C=N/Nc2ccc([N+](=O)[O-])cn2)c(C)n1-c1cccc(C(=O)O)c1`, the inhibition is 43% (active).

In the case of `CCOc1ccc2c(=O)c(-c3ccc4c(c3)OCCCO4)c(C)oc2c1`, the inhibition was 2.18%.

As for `O=C1c2ccccc2NC(c2ccc(-c3cccc(Cl)c3)o2)N1O` (centres undefined), the inhibition is 2.03%.

With `Cc1cs/c(=N\N=C\c2ccc(O)cc2)n1Cc1ccco1`, the inhibition is 2.86%.

For the compound `COc1ccc(CNC(=O)CCN2C(=O)c3ccccc3C2=O)cc1`, the inhibition was -3.69%.

With `COCCNC(=O)C1CCN(C(=O)C2CC(=O)N(c3ccc(C)cc3)C2)CC1` (centres undefined), the inhibition was 1.54%.

As to `Cc1ccc(S(=O)(=O)N2[C@@H](c3cccc(Cl)c3)C(C(=O)O)=CC[C@H]2c2ccc(Cl)c(Cl)c2)cc1`, the inhibition was 0.18%.

With `Fc1cc(F)c2nc(Nc3nc4c(F)cccc4s3)sc2c1`, the inhibition is -0.65%.

`CS(=O)(=O)N(CC(=O)N/N=C/c1ccccn1)c1ccc(Oc2ccccc2)cc1`: the inhibition was -0.87%.

`Cc1c(C(=O)OC(C)C)sc(NC(=O)c2cccnc2)c1C#N`: the inhibition was 31.6% (active).

Regarding `Cc1nn(C(C)CC(=O)O)c(C)c1C` (centres undefined), the inhibition is 0.87%.

As to `O=C(Nc1ccccc1Cl)/C(Cl)=C(\Cl)S(=O)c1ccccc1` (centres undefined), the inhibition is -2.57%.

In the case of `CSc1ncccc1C(=O)Nc1nc2ccc(F)cc2s1`, the inhibition is -0.86%.

In the case of `CCOC(=O)c1c(NC(=O)NC(C)(C)C)sc2c1CCN(C)C2`, the inhibition is 2.5%.

For the compound `Cc1ccc(Nc2nc(C)cc(C)c2C(N)=O)cc1`, the inhibition was -2.11%.

In the case of `O=C(O)c1ccc(N/N=C/c2ccc3ncccc3c2)cc1`, the inhibition was -4.36%.

For the compound `CN(C)/C=C1/Nc2ccccc2C1=O`, the inhibition was -4.8%.

In the case of `CC(=O)Nc1ccc(/C=C/C(=O)c2ccccc2)cc1`, the inhibition is 15.6%.

On to `COc1cc(NC(=O)C2=CC(c3ccco3)=NS(=O)(=O)N2C)cc(OC)c1OC`, for which the inhibition was -0.29%.

Consider `O=C(NCc1ccccc1)C(=O)NCC1OCCN1S(=O)(=O)c1ccc(Br)cc1` (centres undefined), for which the inhibition was -2.5%.

For `N#C/C(=C\c1ccc(-c2cccc([N+](=O)[O-])c2)o1)C(=O)NCCN1CCOCC1`, the inhibition was 0.6%.

Take `COCCNC(=O)/C(C#N)=C/c1nc(N(C)C)n(-c2ccc(F)cc2)c1Cl`: the inhibition was 1.88%.

Turning to `C=CCn1c(SCc2cccc(F)c2)nc2cc(C(=O)N3CCC(C(N)=O)CC3)ccc2c1=O`, the inhibition was -3.32%.

Regarding `CCNc1nc(NCC)nc(N/N=C/c2ccc(O)c(OC)c2)n1`, the inhibition was -0.04%.

`CCOc1cc(NC(=O)c2ccccc2C(=O)O)c(OCC)cc1NC(=O)c1ccccc1F`: the inhibition is 2.36%.

Take `O=C(O)c1ccc2c(c1)C(=O)N(c1ccc(/C=C/C(=O)c3ccccc3)cc1)C2=O`: the inhibition is 17.6%.

Take `NNC(=O)c1oc2nc(-c3ccccc3)cc(-c3ccco3)c2c1N`: the inhibition is 79.6% (active).

For `CCOC(=O)c1cc(NC(=O)c2ccc(Cl)cc2)c(=O)oc1-c1ccccc1`, the inhibition was -4.37%.

For the compound `Cc1cc(O)c(Sc2ccccc2)c(=O)o1`, the inhibition is 0.86%.

Consider `CCCCCCCCn1c2c(c(=N)c3c1CCC3)CCCC2`, for which the inhibition is -2.44%.

On to `COc1cc(N2CCCC2)c(OC)cc1/C=C(/C#N)c1cccc(Br)c1`, for which the inhibition is 103% (active).

Turning to `CC(=O)N1N=C(c2ccncc2)OC1(Cc1ccccc1)Cc1ccccc1`, the inhibition was -0.93%.

As to `CCOc1ccc(-n2cnnn2)cc1S(=O)(=O)N1CCC(C)CC1C` (centres undefined), the inhibition was 3.77%.

Regarding `O=C(Nc1ccc(Cl)c(Cl)c1)N1CC=C(c2ccccc2)CC1`, the inhibition is -0.49%.

Turning to `CCn1c(/C=C/c2ccc([N+](=O)[O-])o2)nc2ccccc2c1=O`, the inhibition is 25.2% (active).

Consider `Cc1nc2ccccc2nc(=O)c1NNc1ccc([N+](=O)[O-])cc1`, for which the inhibition was 33% (active).

Turning to `Cc1ccc(N2NC(=O)/C(=C/C=C/c3ccco3)C2=O)cc1C`, the inhibition was 4.93%.

As to `CC(=O)c1sc(N/N=C/c2ccc(C(C)C)cc2)nc1C`, the inhibition is 23%.

Consider `COCCCNC(=O)Cn1c(=O)n(Cc2ccccc2Cl)c(=O)c2cc(OC)c(OC)cc21`, for which the inhibition was 1.46%.
